From PubChem BioAssay
The source made the active and inactive calls.

Key:
[1] = binders of probe aFSTL3 on microarray, primary screen, stem cell growth factor project, biochemical, small-molecule microarray, fluorescence 635/667 (AID 1064); conditions: higher = more signal;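 also: measures binding of the biotinylated anti-FSTL3 antibody to printed compounds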
[2] = binders from COS7 lysate, DM2A8 probe, primary screen, torsin A project, cell lysate, small-molecule microarray, fluorescence 635/667 (AID 1065); conditions: higher = more signal, COS7 lysate expressing mutant human TOR1A
[3] = binders of probe aFGF2 on microarray, primary screen, stem cell growth factor project, biochemical, small-molecule microarray, fluorescence 635/667 (AID 1067); conditions: higher = more signal;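 also: measures binding of biotinylated aFGF2 protein to printed compounds on slides; z-score merges feature fluorescence and signal-to-noise across triplicate slides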
[4] = binders of probe aFGF10 on microarray, primary screen, stem cell growth factor project, biochemical, small-molecule microarray, fluorescence 635/667 (AID 1071); conditions: higher = more signal;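 also: score merges 667 nm spot intensity and signal to noise from triplicate slides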
[5] = molecular target: Neurogenic locus notch homolog protein 2 (Homo sapiens) (UniProt Q04721); experiment: Notch2 binders on small-molecule microarrays, primary screen, biochemical, small-molecule microarray, 635 nm fluorescence, stem cell growth factors (AID 1073); conditions: Notch2 binding, higher = more signal
[6] = molecular target: Pro-neuregulin-1, membrane-bound isoform (Homo sapiens) (UniProt Q02297); experiment: NRG1 binders on small-molecule microarrays, primary screen, psychiatric disease protein project, biochemical, small-molecule microarray, fluorescence 635/667 (AID 1075); conditions: NRG1 binding, 635 nm fluorescence, higher = more signal;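 also: score combines 667 nm spot fluorescence with signal to noise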
Chain of Pro-neuregulin-1, membrane-bound isoform (Homo sapiens) (Q02297 whole entry, looked up, the tested form may be a part, canonical isoform): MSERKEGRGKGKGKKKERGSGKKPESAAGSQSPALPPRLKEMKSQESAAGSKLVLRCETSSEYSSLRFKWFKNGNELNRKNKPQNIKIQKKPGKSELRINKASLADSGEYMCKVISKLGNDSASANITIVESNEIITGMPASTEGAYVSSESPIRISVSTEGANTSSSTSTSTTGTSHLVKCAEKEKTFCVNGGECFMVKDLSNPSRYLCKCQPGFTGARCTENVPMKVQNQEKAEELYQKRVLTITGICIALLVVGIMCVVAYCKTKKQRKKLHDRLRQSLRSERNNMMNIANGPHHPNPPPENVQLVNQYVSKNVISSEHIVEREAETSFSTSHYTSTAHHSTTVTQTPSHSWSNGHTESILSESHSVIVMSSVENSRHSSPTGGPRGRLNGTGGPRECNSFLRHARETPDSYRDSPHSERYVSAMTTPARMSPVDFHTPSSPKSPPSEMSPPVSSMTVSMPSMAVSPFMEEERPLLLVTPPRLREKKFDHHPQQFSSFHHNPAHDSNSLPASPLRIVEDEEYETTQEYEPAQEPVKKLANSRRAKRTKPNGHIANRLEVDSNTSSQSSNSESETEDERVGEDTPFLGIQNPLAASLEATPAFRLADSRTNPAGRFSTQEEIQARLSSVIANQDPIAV

[7] = system: Neuregulin-1 EGF-like domain; experiment: binders of neuregulin-1 EGF-like domain, primary screen, biochemical, small-molecule microarray, 635 nm fluorescence (AID 1081); conditions: small-molecule microarray binding, higher = more signal;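 also: binding of the protein to compounds printed on small-molecule microarray slides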
[8] = FRG1 promoter luciferase signal modulators, primary screen, FRG1 inhibition for FSHD, cell-based, C2C12 myotubes, firefly/Renilla luciferase, luminescence (AID 1084); conditions: higher = more signal, called active from +8 up or from −8 down
[9] = binders of probe aFST on microarray, primary screen, stem cell growth factor project, biochemical, small-molecule microarray, fluorescence 635/667 (AID 1086); conditions: higher = more signal;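 also: score merges 667 nm fluorescence with signal-to-noise of each printed compound spot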
[10] = binders of probe aHhip on microarray, primary screen, stem cell growth factor project, biochemical, small-molecule microarray, fluorescence 635/667 (AID 1087); conditions: higher = more signal;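 also: score merges spot fluorescence at 667nm with spot signal to noise ratio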
[11] = system: PRMT1 (protein arginine N-methyltransferase 1); experiment: PRMT1 binders on small-molecule microarrays, primary screen, biochemical, small-molecule microarray, 635 nm fluorescence (AID 1088); conditions: small-molecule microarray binding, higher = more signal;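 also: binding of Prmt1 protein to compounds spotted on small-molecule microarray slides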
[12] = yeast growth modulation, basal conditions, primary screen, YJM789 clinical isolate, OD600, 24 h (AID 1089);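 also: growth of clinical yeast isolate S. cerevisiae YJM 789 seeded 1000 cells per well; test concentration not given here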; conditions: S. cerevisiae YJM789 growth, higher = more signal, called active from +8 up or from −8 down
[13] = fission yeast growth modulation, primary screen, strain 972, OD600, 24 h, no modulator (AID 1090);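 also: basal condition with compound alone and no growth modifier present; test concentration not given here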; conditions: S. pombe 972 growth, higher = more signal, called active from +8 up or from −8 down
[14] = S. cerevisiae growth modulation with rapamycin, primary screen, strain BY4716, OD600, 96 h (AID 1091); conditions: higher = more signal, called active from +8 up or from −8 down; also: test concentration not given here
[15] = molecular target: Torsin-1A-interacting protein 2 (Homo sapiens) (UniProt Q8NFQ8); experiment: LULL1 binders on small-molecule microarray, primary screen, cell lysate, human LULL1 lysate, 635/667 nm fluorescence (AID 1092); conditions: hLULL1 lysate binding, 635 nm fluorescence, higher = more signal;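 also: probe is lysate of COS7 cells overexpressing human LULL1; score merges per-feature 667 nm fluorescence with signal-to-noise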
Chain of Torsin-1A-interacting protein 2 (Homo sapiens) (Q8NFQ8 whole entry, looked up): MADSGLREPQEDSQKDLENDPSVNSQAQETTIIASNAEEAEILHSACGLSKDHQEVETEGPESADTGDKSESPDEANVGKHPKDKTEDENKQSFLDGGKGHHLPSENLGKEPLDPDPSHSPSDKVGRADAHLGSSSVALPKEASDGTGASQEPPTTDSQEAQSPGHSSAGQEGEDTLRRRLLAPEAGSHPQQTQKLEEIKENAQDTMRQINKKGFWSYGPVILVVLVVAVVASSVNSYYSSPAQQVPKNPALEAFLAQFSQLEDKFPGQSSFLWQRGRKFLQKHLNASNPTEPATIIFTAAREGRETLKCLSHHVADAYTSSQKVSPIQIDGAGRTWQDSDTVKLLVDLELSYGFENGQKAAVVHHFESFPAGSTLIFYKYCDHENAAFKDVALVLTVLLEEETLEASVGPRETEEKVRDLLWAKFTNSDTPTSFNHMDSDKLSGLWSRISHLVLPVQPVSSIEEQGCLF

[16] = E. coli growth modulation, two-sided OD650, primary screen, E. coli filamentation project, strain DRC41, 24 h (AID 1093); conditions: OD650, 24 h, higher = more signal, called active from +8 up or from −8 down;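 also: MC1000 strain lacking acrAB efflux and sulA so SOS filamentation is blocked; test concentration not given here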
[17] = small-molecule microarray binders of probe aLefty2, primary screen, biochemical, biotinylated probe, 635/667 nm fluorescence (AID 1094); conditions: higher = more signal;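 also: score merges spot fluorescence near 667 nm with spot signal-to-noise ratio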
[18] = system: Noggin (protein binding on small-molecule microarray); experiment: Noggin binders on small-molecule microarray, primary screen, biochemical, 635/667 nm fluorescence (AID 1095); conditions: 635 nm fluorescence, higher = more signal;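 also: score merges 667 nm feature fluorescence with signal to noise over triplicate slides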
[19] = molecular target: Neurogenic locus notch homolog protein 3 (Homo sapiens) (UniProt Q9UM47); experiment: NOTCH3 binders on small-molecule microarray, primary screen, biochemical, 635/667 nm fluorescence (AID 1096); conditions: NOTCH3 binding, 635 nm fluorescence, higher = more signal
Chain of Neurogenic locus notch homolog protein 3 (Homo sapiens) (Q9UM47 whole entry, looked up): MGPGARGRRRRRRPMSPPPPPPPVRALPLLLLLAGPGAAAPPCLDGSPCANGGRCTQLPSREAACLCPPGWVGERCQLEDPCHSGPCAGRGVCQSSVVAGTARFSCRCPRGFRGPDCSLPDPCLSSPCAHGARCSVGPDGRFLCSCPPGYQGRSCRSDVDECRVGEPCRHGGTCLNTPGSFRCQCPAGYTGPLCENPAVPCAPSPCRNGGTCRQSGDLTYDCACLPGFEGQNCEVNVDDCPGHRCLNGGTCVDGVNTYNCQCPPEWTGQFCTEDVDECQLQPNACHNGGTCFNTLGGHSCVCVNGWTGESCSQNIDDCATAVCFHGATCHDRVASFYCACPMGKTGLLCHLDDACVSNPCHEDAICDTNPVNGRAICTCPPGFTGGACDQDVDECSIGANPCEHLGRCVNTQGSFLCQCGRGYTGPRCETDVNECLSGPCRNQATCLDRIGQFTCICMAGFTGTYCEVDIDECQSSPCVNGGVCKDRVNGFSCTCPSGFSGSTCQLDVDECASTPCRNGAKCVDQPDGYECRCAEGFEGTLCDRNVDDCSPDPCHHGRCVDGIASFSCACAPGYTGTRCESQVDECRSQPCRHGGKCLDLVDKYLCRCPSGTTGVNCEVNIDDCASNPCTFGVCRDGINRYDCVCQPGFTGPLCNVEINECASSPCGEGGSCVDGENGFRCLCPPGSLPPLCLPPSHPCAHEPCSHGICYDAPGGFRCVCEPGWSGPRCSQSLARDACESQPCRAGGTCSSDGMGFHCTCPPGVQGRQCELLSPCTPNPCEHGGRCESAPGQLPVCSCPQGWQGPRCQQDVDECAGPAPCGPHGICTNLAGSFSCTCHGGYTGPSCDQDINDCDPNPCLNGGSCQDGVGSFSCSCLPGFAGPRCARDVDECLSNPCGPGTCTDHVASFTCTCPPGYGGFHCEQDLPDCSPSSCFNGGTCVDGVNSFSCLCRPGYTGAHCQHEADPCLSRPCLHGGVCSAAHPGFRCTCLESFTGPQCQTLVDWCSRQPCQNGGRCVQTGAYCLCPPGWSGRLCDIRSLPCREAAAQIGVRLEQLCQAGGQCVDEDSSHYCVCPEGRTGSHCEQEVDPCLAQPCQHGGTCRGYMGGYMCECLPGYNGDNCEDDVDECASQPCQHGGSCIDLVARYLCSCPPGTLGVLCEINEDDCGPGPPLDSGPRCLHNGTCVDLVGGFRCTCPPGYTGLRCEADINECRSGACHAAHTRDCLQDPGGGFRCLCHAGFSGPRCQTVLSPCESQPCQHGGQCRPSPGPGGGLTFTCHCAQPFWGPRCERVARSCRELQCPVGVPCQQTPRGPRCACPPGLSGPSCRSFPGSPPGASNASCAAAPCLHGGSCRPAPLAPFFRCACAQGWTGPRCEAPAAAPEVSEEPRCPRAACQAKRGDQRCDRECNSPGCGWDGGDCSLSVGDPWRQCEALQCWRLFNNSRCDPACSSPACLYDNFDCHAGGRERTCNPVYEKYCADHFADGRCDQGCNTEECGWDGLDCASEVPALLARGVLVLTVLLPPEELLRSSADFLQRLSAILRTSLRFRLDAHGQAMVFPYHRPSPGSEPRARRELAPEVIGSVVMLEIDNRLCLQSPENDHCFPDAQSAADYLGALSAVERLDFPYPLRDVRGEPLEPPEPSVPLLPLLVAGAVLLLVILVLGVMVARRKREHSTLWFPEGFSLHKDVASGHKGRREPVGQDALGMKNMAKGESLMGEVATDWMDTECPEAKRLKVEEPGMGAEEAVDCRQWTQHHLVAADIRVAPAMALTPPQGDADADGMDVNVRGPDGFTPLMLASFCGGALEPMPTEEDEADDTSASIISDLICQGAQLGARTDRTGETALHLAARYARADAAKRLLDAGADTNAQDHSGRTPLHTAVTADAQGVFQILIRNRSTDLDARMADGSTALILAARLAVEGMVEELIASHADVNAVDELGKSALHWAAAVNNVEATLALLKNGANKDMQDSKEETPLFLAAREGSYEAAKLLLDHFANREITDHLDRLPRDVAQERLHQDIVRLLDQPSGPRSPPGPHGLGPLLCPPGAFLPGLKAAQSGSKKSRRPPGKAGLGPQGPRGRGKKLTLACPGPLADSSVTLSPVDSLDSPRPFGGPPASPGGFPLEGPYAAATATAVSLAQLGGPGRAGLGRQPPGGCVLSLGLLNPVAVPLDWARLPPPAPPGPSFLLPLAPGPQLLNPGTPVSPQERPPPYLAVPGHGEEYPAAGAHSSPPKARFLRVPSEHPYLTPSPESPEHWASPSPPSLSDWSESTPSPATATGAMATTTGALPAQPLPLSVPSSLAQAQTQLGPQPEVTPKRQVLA

[20] = small-molecule microarray binders of probe aEGFR, primary screen, biochemical, biotinylated probe, 635/667 nm fluorescence (AID 1097); conditions: higher = more signal;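 also: probe is a biotinylated anti-EGFR antibody binding compounds printed on slides; score combines fluorescence near 667 nm and signal to noise of each spot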

Structure (SMILES)	composite z-score [1]	composite z-score [2]	composite z-score [3]	composite z-score [4]	composite z-score [5]	composite z-score [6]	composite z-score [7]	z-score [8]	composite z-score [9]	composite z-score [10]	composite z-score [11]	z-score [12]	z-score [13]	z-score [14]	composite z-score [15]	z-score [16]	composite z-score [17]	composite z-score [18]	composite z-score [19]	composite z-score [20]
O=C1C2C=CC(C(O)c3cc(C(F)(F)F)cc(C(F)(F)F)c3)N(Nc3ccc([N+](=O)[O-])cc3)C2C(=O)N1c1ccccc1 (stereo not given)	-0.25	0.466	0.0678	0.94	1.67	1.86	1.17	0.0404 (inactive)	0.598	-0.166	1.54	0.527 (inactive)	1.15 (inactive)	33.4 (active)	3.47	-1.57 (inactive)	-0.0229	0.411	1.02	0.0149
COc1ccc([Si](C)(C)[C@H]2[C@H](CCn3cc([C@H](O)c4ccccc4)nn3)O[C@@]3(C(=O)N(Cc4cccc(N5C(=O)c6cccc7cccc5c67)c4)c4ccccc43)[C@@H]2C)cc1	0.582	-0.17	-0.158	-1.11	-1.65	0.84	0.251	-0.704 (inactive)	-0.295	-0.0994	0.492	-0.844 (inactive)	0.723 (inactive)	0.635 (inactive)	1.28	-0.666 (inactive)	-0.134	-1.17	-0.871	-0.21
Cc1ccc(S[C@]2(C(=O)NCC(F)(F)F)CC(=O)N(Cc3ccccc3)[C@@H]2c2ccc(CO)cc2)cc1	0.2	0.179	-0.158	-0.453	-0.851	0.248	0.463	-2.41 (inactive)	-0.543	-0.266	0.293	0.249 (inactive)	-1.2 (inactive)	-0.711 (inactive)	2.06	-1.68 (inactive)	-0.137	-0.92	-0.681	-0.178
CCOC(=O)C[C@H]1[C@H](OC(=O)Cc2ccc3c(c2)OCO3)[C@@H](NC(=O)Cc2ccc(OC)cc2)c2cc(OCCCO)ccc2N1C(=O)c1ccccc1	-0.244	0.188	-0.11	0.494	0.608	0.416	0.436	-1.38 (inactive)	0.447	-0.353	1.26	-0.13 (inactive)	0.0145 (inactive)	0.234 (inactive)	1.37	1.26 (inactive)	-0.0846	0.0653	0.608	0.0032
O=C1O[C@@H](c2ccccc2)[C@@H](c2ccccc2)N2[C@@H](c3ccc(O)cc3)[C@]3(C(=O)Nc4ccc(C#CCCO)cc43)[C@@H](C(=O)Nc3nc4ccccc4s3)[C@H]12	0.0071	1.27	-0.0721	0.987	0.37	1.45	1.19	0.213 (inactive)	0.158	-0.236	1.55	0.782 (inactive)	0.403 (inactive)	1.93 (inactive)	2.81	0.887 (inactive)	-0.119	1.35	0.851	-0.0036
CCOC(=O)[C@H]1C/C=C/C[C@H](C(=O)OCC)C(=O)O[C@H]2[C@@H](OC)O[C@H](CO)[C@@H](OC(=O)Nc3ccc(OC)cc3)[C@@H]2OC1=O	-0.0119	0.753	0.0386	0.803	1.16	0.309	0.94	2.18 (inactive)	0.363	0.675	1.49	1.04 (inactive)	-0.0368 (inactive)	3.56 (inactive)	2.03	1.3 (inactive)	0.217	0.713	1.09	-0.0737
C=CCOC(=O)[C@H]1[C@@H]2C(=O)O[C@@H](c3ccccc3)[C@@H](c3ccccc3)N2[C@@H](c2ccc(OCCOC(=O)[C@H]3C[C@H]4C(=O)N[C@@H](Cc5ccccc5)C(=O)N4[C@H]3c3ccc(O)cc3)cc2)[C@]12C(=O)Nc1ccc(I)cc12	0.558	0.412	-0.0093	0.979	0.779	0.932	1.21	0.808 (inactive)	2.17	-0.582	1.55	0.827 (inactive)	1.36 (inactive)	3.95 (inactive)	2.39	-0.305 (inactive)	-0.0267	1.69	1.05	-0.118
CN(C)CCCNC(=O)[C@@]1(C)c2ccccc2C(=O)N(Cc2cc(C(F)(F)F)cc(C(F)(F)F)c2)[C@H]1c1ccc(CO)cc1	-0.303	-0.401	-0.141	-0.404	-0.463	-0.012	0.538	0.123 (inactive)	-0.353	0.192	0.0376	0.113 (inactive)	-1.83 (inactive)	-0.945 (inactive)	0.324	-0.72 (inactive)	-0.192	-1.19	-0.35	-0.186
COCCOC(=O)N1C(=O)[C@@]2(c3cc(C#CC4(O)CCCCCC4)ccc31)[C@H](C(N)=O)[C@H]1C(=O)O[C@H](c3ccccc3)[C@H](c3ccccc3)N1[C@@H]2c1ccc(O)cc1	-0.353	0.516	-0.0494	0.544	0.618	0.446	1.28	0.116 (inactive)	0.33	0.192	1.55	0.121 (inactive)	0.182 (inactive)	0.523 (inactive)	2.41	-0.426 (inactive)	-0.0009	1.53	1.12	-0.0418
O=c1cccc(-c2cccc(Cl)c2)o1	-0.118	-0.341	-0.0937	0.299	-0.0173	-0.0364	0.409	2.02 (inactive)	0.433	-0.223	0.0485	-3.86 (inactive)	-4.41 (inactive)	5.45 (inactive)	0.0149	0.658 (inactive)	-0.0927	-0.162	0.136	-0.0304
CCOc1cc(C(O)C2C=CC3C(=O)N(C)C(=O)C3N2N2CCCCC2)ccc1O (stereo not given)	-0.152	0.38	0.0421	0.348	0.885	1.45	0.496	0.133 (inactive)	0.707	0.0139	0.163	1.26 (inactive)	0.803 (inactive)	1.63 (inactive)	2.56	-0.613 (inactive)	0.0209	-0.185	0.0152	0.0054
CC(=O)N1Cc2ccccc2C[C@]2(N=C(c3ccc(OCCCO)cc3)O[C@@H]2c2ccccc2)C1=O	0.864	0.688	0.0512	0.458	0.875	1.04	1.34	-2.24 (inactive)	0.33	-0.238	1.55	0.369 (inactive)	-2.91 (inactive)	13.6 (active)	3.07	1.52 (inactive)	0.0081	0.648	1.07	0.0557
COC(=O)[C@@]1(Cc2ccc(OC)cc2)[C@H]2c3cc(C(=O)N(C)C)n(CCc4c[nH]c5ccc(O)cc45)c3C[C@H]2CN1C(=O)c1ccccc1	1.27	-0.0234	0.147	1.04	1.69	1.91	1.25	1.5 (inactive)	1.7	0.177	0.56	1.94 (inactive)	0.466 (inactive)	3.51 (inactive)	3.36	-0.765 (inactive)	0.41	-0.0794	1.02	0.102
CC1CC/C=C\[C@H]2OC34C=CCN(C(C)C)C(=O)[C@H]3N(CCCCCO)C(=O)[C@@H]4C2C(=O)O1 (stereo not given in full)	0.4	-1.06	-0.0996	-0.47	-0.704	-0.187	0.0093	0.371 (inactive)	-0.386	-0.191	-0.897	-0.104 (inactive)	-0.931 (inactive)	-0.958 (inactive)	-0.573	0.827 (inactive)	-0.139	-1.43	-0.208	-0.281
CCOC(=O)C[C@H]1[C@H](OC(=O)c2ccccc2-c2ccccc2)[C@@H](NC(=O)c2ccc3ccccc3n2)c2cc(OCCCO)ccc2N1C(=O)c1ccc2ccccc2n1	-0.348	0.749	-0.074	0.304	0.607	0.189	0.0721	0.075 (inactive)	0.189	-0.0994	0.215	-0.717 (inactive)	-0.653 (inactive)	-0.299 (inactive)	0.84	0.597 (inactive)	-0.269	0.283	0.598	-0.0512
COc1cc(CO)cc(I)c1O[C@H]1C=C(C(=O)NCCO)C[C@@H](N(CC2CCCCC2)C(=O)c2ccc(C(F)(F)F)cc2)[C@@H]1O	-0.356	0.0668	-0.101	0.268	0.546	0.115	1.02	-1.85 (inactive)	0.0701	0.12	1.23	0.0635 (inactive)	-0.169 (inactive)	-0.0789 (inactive)	1.89	1.78 (inactive)	-0.166	0.586	0.937	-0.0828
CC(C)c1ccc(NN2C(C(O)c3ccco3)C=CC3C(=O)N(c4ccccc4)C(=O)C32)cc1 (stereo not given)	0.447	0.334	0.106	0.677	1.71	1.46	1.2	-1.22 (inactive)	1.34	-0.0606	1.57	0.61 (inactive)	0.431 (inactive)	-0.419 (inactive)	3.27	-0.577 (inactive)	0.0997	0.18	1.02	0.0308
CCCNC(=O)[C@@]1(c2ccc([N+](=O)[O-])cc2)CC(=O)N(C2CCCCC2)[C@@H]1c1ccc(CO)cc1I	0.368	0.983	0.091	0.599	0.96	0.456	1.21	-0.546 (inactive)	0.29	-0.0994	1.48	-1.58 (inactive)	0.503 (inactive)	1.93 (inactive)	2.52	0.422 (inactive)	-0.0649	1.5	0.976	0.0592
Cc1ccc(S[C@]2(C(=O)NCc3ccccc3)CC(=O)N(C(C)C)[C@@H]2c2ccc(CO)cc2I)cc1	2	-0.464	-0.177	-0.392	-1.09	1.05	0.399	-1.16 (inactive)	0.03	0.0623	0.448	-2.82 (inactive)	-1.38 (inactive)	0.317 (inactive)	1.73	0.349 (inactive)	0.299	-0.466	-0.44	-0.229
